Experimental data: PubChem BioAssay (EPA / NIEHS)
Calls of active or inactive are those of the source. How the source made its calls: active means hit-call score of the fitted dose curve at least 0.9, where 1 is the maximum; inconclusive means response in the unintended direction; inactive means score below 0.9.

biological target: Estrogen receptor beta (Homo sapiens) (UniProt Q92731); assay: OT_ER_ERbERb_1440: Odyssey Thera (OT) 24-hour HEK293T Protein-Complementation Assay for Estrogen Receptor-beta/-beta Homodimer (AID 2283380);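 further: scored as signal increase over DMSO baseline for both agonists and antagonists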
Procedure: OT_ER_ERbERb_1440 is a cell-based assay that uses HEK293T, a human kidney cell line, with measurements taken at 24 hours after chemical dosing in a 384-well plate.OT_ER_ERbERb_1440 is one of one assay component(s) measured or calculated from the OT_ER_ERbERb_1440 assay. It is designed to make measurements of protein fragment complementation, a form of binding reporter, as detected with fluorescence intensity signals by Protein-fragment Complementation technology.Data from the assay component OT_ER_ERbERb_1440 was analyzed into 1 assay endpoint. This assay endpoint, OT_ER_ERbERb_1440, was analyzed in the positive analysis fitting direction relative to DMSO as the negative control and baseline of activity. Using a type of binding reporter, measures of receptor for gain-of-signal activity can be used to understand the binding at the pathway-level as they relate to the gene ESR2. Furthermore, this assay endpoint can be referred to as a primary readout, because the performed assay has only produced 1 assay endpoint. To generalize the intended target to other relatable targets, this assay endpoint is annotated to the nuclear receptor intended target family, where the subfamily is steroidal.
Protein-fragment complementation assay, or PCA, is a method for the identification and quantification of protein-protein interactions. In the PCA, the proteins of interest ("bait" and "prey") are each covalently linked to fragments of a third protein (e.g. DHFR, which acts as a "reporter"). Interaction between the bait and the prey proteins brings the fragments of the reporter protein in close proximity to allow them to form a functional reporter protein whose activity can be measured. The OT ER beta / ER beta assay is a homodimer PCA of the ligand binding domain (LBD; amino acids 310-547) of human ER beta stably expressed in HEK293T cells. […] Cells are fixed in 4 percent formaldehyde and stained with Draq5 (BioStatus) to identify cells prior to signal detection. Fluorescent signal in the basal state of the assay is very low and is primarily punctuate and cytoplasmic. Modulation of this assay is quantified as an increase in mean fluorescence intensity in the nucleus (for agonists) or in the nucleus and cytoplasm (antagonists) relative to vehicle controls, and can be quantified on a high content imaging device or a laser scanning cytometer. The latter instrument is favored for this assay because of the rapid mode of data acquisition, the ability to acquire data from the entire cell population in a well (as opposed to a fraction of the well on the high content devices) and the larger dynamic range typically achieved with this instrument. To assess sensitivity of the ER beta/ER beta LBD assay to ligand, cells were treated with the ER agonist 17- beta-estradiol (E2) in 10-point concentration- response format for 24 hours and monitored response on a laser scanning plate cytometer (Acumen eX3; TTP Lab Tech).

Chain of Estrogen receptor beta (Homo sapiens) (Q92731 whole entry, looked up, the tested form may be a part): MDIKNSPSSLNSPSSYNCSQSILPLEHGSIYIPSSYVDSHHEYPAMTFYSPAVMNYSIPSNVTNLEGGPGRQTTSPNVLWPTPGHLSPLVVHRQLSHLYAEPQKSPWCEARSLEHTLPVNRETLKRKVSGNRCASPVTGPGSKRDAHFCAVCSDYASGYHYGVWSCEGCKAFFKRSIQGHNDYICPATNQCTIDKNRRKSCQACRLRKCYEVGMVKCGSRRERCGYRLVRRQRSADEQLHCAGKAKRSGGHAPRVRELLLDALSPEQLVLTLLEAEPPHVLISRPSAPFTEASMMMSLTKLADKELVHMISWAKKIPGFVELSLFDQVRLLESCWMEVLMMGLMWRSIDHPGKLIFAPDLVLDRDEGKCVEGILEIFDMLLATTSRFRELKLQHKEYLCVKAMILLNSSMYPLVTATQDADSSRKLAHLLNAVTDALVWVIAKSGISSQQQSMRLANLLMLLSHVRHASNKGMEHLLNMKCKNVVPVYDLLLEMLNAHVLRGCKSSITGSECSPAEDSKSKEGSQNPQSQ

Row | Compound | outcome | AC50
1 | O=C(O)c1ccc([N+](=O)[O-])cc1 | inactive | –
2 | CCCC/C=C\CCCCCCCCCC=O | inactive | –
3 | COc1ccc(O)cc1 | inactive | –
4 | O=c1cc(-c2ccccc2)oc2cc(O)cc(O)c12 | – | 11 µM (active)
5 | BrC1CCC(Br)C(Br)CCC(Br)C(Br)CCC1Br (stereo not given) | inactive | –
6 | CCC/C=C/C=O | inactive | –
7 | OC1OC[C@@H](O)[C@H](O)[C@H]1O (stereo not given in full) | inactive | –
8 | C[Si](O[Si](C)(C)C)O[Si](C)(C)C | inactive | –
9 | CCCCCCCCCCCCCOS(=O)(=O)O | inactive | –
10 | CC(C)=CCCC(C)=CCCC(C)=CCO | – | 12.8 µM (active)
11 | c1ccc(CCCc2ccccn2)cc1 | inactive | –
12 | CC(C)c1cccc(O)c1 | – | 33.5 µM (active)
13 | CCCCCCCCC=O | inactive | –
14 | NCCNCCN | inactive | –
15 | CCCCOCCOCCOCCOCCO | inactive | –
16 | OCCN1CCNCC1 | inactive | –
17 | CCCCCCCCCCCCCCCC(=O)O | inactive | –
18 | NC(=O)Nc1ccc(Cl)cc1 | inactive | –
19 | CC(C)(N)CO | inactive | –
20 | C=CCOc1nc(OCC=C)nc(OCC=C)n1 | – | 25.5 µM (active)

Row | Compound | outcome | AC50
21 | CCCCCOC(=O)CCC | inactive | –
22 | CC(C)(C#N)c1cc(Cn2cncn2)cc(C(C)(C)C#N)c1 | inactive | –
23 | C=O | inactive | –
24 | CCCCC[Si](OCC)(OCC)OCC | inactive | –
25 | O=C(Oc1ccccc1)c1ccc(O)cc1 | – | 4.86 µM (active)
26 | Cc1ccc(S)cc1 | inactive | –
27 | O=C(Cl)c1cccc(C(=O)Cl)c1 | inactive | –
28 | CCCCC(CC)COC(=O)/C=C\C(=O)OCC(CC)CCCC (stereo not given) | inactive | –
29 | OCCOCCOCCOCCO | inactive | –
30 | O=C1C(c2[nH]c3ccc(S(=O)(=O)O)cc3c2O)=Nc2ccc(S(=O)(=O)O)cc21 | inactive | –
31 | CCCCCC(CO)CCC (stereo not given) | inactive | –
32 | CCCCCCCCCCCCCCCCCC(=O)OCC(CC)CCCC (stereo not given) | inactive | –
33 | CCCCCCCCCCCCCC(=O)O | inactive | –
34 | C=CC(C)(O)CCC=C(C)CCC=C(C)C (stereo not given) | inactive | –
35 | COc1c(Cl)c(Cl)c(Cl)c(Cl)c1Cl | inactive | –
36 | CC1COc2ccccc2N1C(=O)C(Cl)Cl (stereo not given) | inactive | –
37 | O=Nc1ccc(Nc2ccccc2)cc1 | inactive | –
38 | CCCCCCCCCC=O | inactive | –
39 | O=C[C@@H](O)[C@H](O)[C@H](O)CO | inactive | –
40 | CCN(CC)c1ccc2c(-c3ccccc3C(=O)O)c3ccc(=[N+](CC)CC)cc-3oc2c1 | – | 12.2 µM (active)
